# Test results from the supplement of paper PMC9950053.
# Counter-ions that a name gives are not always drawn.
# Experiments:
# Conditions in all cases: 10 µM; exposure time: 3 h pre-incubation + 3 h imaging
# [1] = system: Danio rerio larvae (5 dpf); assay: excitability (activity period 17 minus period 16, 1-s interval sound) minus DMSO control (percentage points); higher = more acoustic excitability than DMSO larvae
# Method in brief: (§1)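 Behavioural measures are expressed in percentage points as the treated group mean minus the control group mean. Groups held 48 larvae and the control held 844. Wild-type zebrafish larvae at 5 dpf received compounds at 10 µM final for 3 h before imaging and throughout 3 h of imaging at 28.5 °C, with frames every 6 s tracked by Z-LaP Tracker. Detections with probability below 0.5 and larvae moving less than 1% of the time were excluded.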
# [2] = system: Danio rerio larvae (5 dpf); assay: combined optomotor response (time in upper well half, down vs up moving lines, periods 7-14) minus DMSO control (percentage points); higher = stronger optomotor response than DMSO larvae
# [3] = system: Danio rerio larvae (5 dpf); assay: startle (activity period 16 minus period 15, 20-s interval sound) minus DMSO control (percentage points); higher = stronger startle response than DMSO larvae
# Method in brief: as §1
# [4] = system: Danio rerio larvae (5 dpf); assay: 1-h baseline activity (% time moving, periods 1-6) minus DMSO control (percentage points); higher = more locomotor activity than DMSO larvae
# Method in brief: as §1
# [5] = system: Danio rerio larvae (5 dpf); assay: habituation (activity change first vs second 5 min of 1-s interval sound, period 17) minus DMSO control (percentage points); higher = larger habituation measure than DMSO larvae
# Method in brief: as §1
structure (smiles),measurement,setting,value
Nc1nc2c(ncn2COCCO)c(=O)[nH]1 [Acyclovir],excitability,[1],3.35
CC(C)c1nc(CN(C)C(=O)N[C@H](C(=O)N[C@@H](Cc2ccccc2)C[C@H](O)[C@H](Cc2ccccc2)NC(=O)OCc2cncs2)C(C)C)cs1 [Ritonavir],excitability,[1],8.43
same,combined optomotor response,[2],3.14
Cc1ccccc1C(=O)Nc1ccc(C(=O)N2CCCC(O)c3cc(Cl)ccc32)c(C)c1 (centres undefined) [Tolvaptan],excitability,[1],8.2
same,combined optomotor response,[2],4.13
CC(=O)S[C@@H]1CC2=CC(=O)CC[C@]2(C)[C@H]2CC[C@@]3(C)[C@@H](CC[C@@]34CCC(=O)O4)[C@H]12 [Spironolactone],startle,[3],2.27
same,combined optomotor response,[2],0.523
CN1CCN(CCCN2c3ccccc3Sc3ccc(Cl)cc32)CC1 [Prochlorperazine dimaleate],1-h baseline activity,[4],4.26
same,combined optomotor response,[2],6.24
CN1CCC[C@@H]1CCO[C@](C)(c1ccccc1)c1ccc(Cl)cc1 [Clemastine fumarate],excitability,[1],12.9
same,combined optomotor response,[2],7.99
NC(=O)N1c2ccccc2C=Cc2ccccc21 [Carbamazepine],habituation,[5],2.97
same,combined optomotor response,[2],6.15
CN/C(=N\CCSCc1nc[nH]c1C)NC#N [Cimetidine],excitability,[1],-2.33
same,combined optomotor response,[2],0.13
Cc1nc(-c2ccc(OCC(C)C)c(C#N)c2)sc1C(=O)O [Febuxostat],excitability,[1],-0.805
same,habituation,[5],-3.37
same,combined optomotor response,[2],1.46
O=C(NCC1CCCCN1)c1cc(OCC(F)(F)F)ccc1OCC(F)(F)F (centres undefined) [Flecainide acetate],1-h baseline activity,[4],-0.107
same,combined optomotor response,[2],2.85
CC/C(=C(\c1ccccc1)c1ccc(OCCN(C)C)cc1)c1ccccc1 [Tamoxifen citrate],1-h baseline activity,[4],26.3
same,combined optomotor response,[2],-10.7
O=C1CCc2cc(OCCCCc3nnnn3C3CCCCC3)ccc2N1 [Cilostazol],1-h baseline activity,[4],10
same,combined optomotor response,[2],5.41
O=C(O)c1cc(/N=N/c2ccc(S(=O)(=O)Nc3ccccn3)cc2)ccc1O [Sulfasalazine],1-h baseline activity,[4],12.5
same,habituation,[5],1.27
same,combined optomotor response,[2],1.33
OC(CNCC(O)C1CCc2cc(F)ccc2O1)C1CCc2cc(F)ccc2O1 (centres undefined) [Nebivolol hydrochloride],excitability,[1],12.7
same,combined optomotor response,[2],-9.95
COc1cc2nc(N3CCN(C(=O)C4COc5ccccc5O4)CC3)nc(N)c2cc1OC (centres undefined) [Doxazosin mesylate],excitability,[1],21.8
same,habituation,[5],0.55
same,combined optomotor response,[2],-3.96
Nc1nc(F)nc2c1ncn2[C@@H]1O[C@H](CO)[C@@H](O)[C@@H]1O [Fludarabine],1-h baseline activity,[4],4.33
same,combined optomotor response,[2],-1.67
CCOc1ccccc1OCCN[C@H](C)Cc1ccc(OC)c(S(N)(=O)=O)c1 [Tamsulosin hydrochloride],excitability,[1],16.7
same,combined optomotor response,[2],4.93
CC(C)C(=O)OCC(=O)[C@@]12O[C@H](C3CCCCC3)O[C@@H]1C[C@H]1[C@@H]3CCC4=CC(=O)C=C[C@]4(C)[C@H]3[C@@H](O)C[C@@]12C [Ciclesonide],excitability,[1],6.47
same,habituation,[5],0.71
same,combined optomotor response,[2],1.14
CCCc1nc2c(C)cc(-c3nc4ccccc4n3C)cc2n1Cc1ccc(-c2ccccc2C(=O)O)cc1 [Telmisartan],1-h baseline activity,[4],-7.8
same,combined optomotor response,[2],2.86
CC(=O)O[C@]1(C(C)=O)CC[C@H]2[C@@H]3C=C(C)C4=CC(=O)CC[C@]4(C)[C@H]3CC[C@@]21C [Megestrol Acetate],excitability,[1],12.4
same,combined optomotor response,[2],-8.35
Nc1nc(Cl)nc2c1ncn2[C@@H]1O[C@H](CO)[C@@H](O)[C@@H]1F [Clofarabine],1-h baseline activity,[4],-5.31
same,combined optomotor response,[2],4.66
CC(C)(C(=O)c1cccnc1)c1cccnc1 [Metyrapone],excitability,[1],15.8
same,habituation,[5],0.481
same,combined optomotor response,[2],-5.86
O=C(O[C@@H]1C[C@@H]2C[C@H]3C[C@H](C1)N2CC3=O)c1c[nH]c2ccccc12 [Dolasetron mesylate],1-h baseline activity,[4],-3.58
same,combined optomotor response,[2],-2.11
CN1CC[C@@H](NC(=O)Nc2ccc(C#N)cc2)C[C@@H]1c1nc2ccccc2[nH]1,1-h baseline activity,[4],-10
same,combined optomotor response,[2],-1.72
Cn1cnc([N+](=O)[O-])c1Sc1ncnc2[nH]cnc12 [Azathioprine],1-h baseline activity,[4],7.62
same,combined optomotor response,[2],2.29
Nc1ncn([C@H]2C[C@H](O)[C@@H](CO)O2)c(=O)n1 [Decitabine],1-h baseline activity,[4],1.07
same,combined optomotor response,[2],3.77
CC[C@H](C)C(=O)O[C@H]1C[C@@H](C)C=C2C=C[C@H](C)[C@H](CC[C@@H]3C[C@@H](O)CC(=O)O3)[C@H]21 [Lovastatin],combined optomotor response,[2],5.24
CS(=O)(=O)CCNCc1ccc(-c2ccc3ncnc(Nc4ccc(OCc5cccc(F)c5)c(Cl)c4)c3c2)o1 [Lapatinib],combined optomotor response,[2],-2.06
CC(C)(C)NC(=O)[C@@H]1C[C@@H]2CCCC[C@@H]2CN1C[C@@H](O)[C@H](Cc1ccccc1)NC(=O)[C@H](CC(N)=O)NC(=O)c1ccc2ccccc2n1 [Saquinavir mesylate],combined optomotor response,[2],-2.96
OCCN(CCO)c1nc(N2CCCCC2)c2nc(N(CCO)CCO)nc(N3CCCCC3)c2n1 [Dipyridamole],combined optomotor response,[2],-1.19
CC(C)(C#N)c1cc(Cn2cncn2)cc(C(C)(C)C#N)c1 [Anastrozole],combined optomotor response,[2],-1.87
Nc1cc(N2CCCCC2)nc(N)[n+]1[O-] [Minoxidil],combined optomotor response,[2],-1.34
CCCCC(=O)N(Cc1ccc(-c2ccccc2-c2nnn[nH]2)cc1)[C@H](C(=O)O)C(C)C [Valsartan],combined optomotor response,[2],7.07
O=C(Nc1c(Cl)cncc1Cl)c1ccc(OC(F)F)c(OCC2CC2)c1 [Roflumilast],combined optomotor response,[2],-6.05
COc1cc2ncnc(Nc3ccc(F)c(Cl)c3)c2cc1OCCCN1CCOCC1 [Iressa],combined optomotor response,[2],5.72
NC(=O)c1ncn([C@@H]2O[C@H](CO)[C@@H](O)[C@H]2O)n1 [Ribavirin],combined optomotor response,[2],5.43
COc1ccc(-c2ccc3cc(C(=O)O)ccc3c2)cc1C12CC3CC(CC(C3)C1)C2 [Adapalene],combined optomotor response,[2],0.129
Cc1ccc(O)c([C@H](CCN(C(C)C)C(C)C)c2ccccc2)c1 [Tolterodine L-tartrate],combined optomotor response,[2],-1.96
Nc1cccc2c1CN(C1CCC(=O)NC1=O)C2=O (centres undefined) [Lenalidomide],combined optomotor response,[2],1.12
CC(C)c1nc(N(C)S(C)(=O)=O)nc(-c2ccc(F)cc2)c1/C=C/[C@@H](O)C[C@@H](O)CC(=O)O [Rosuvastatin calcium],combined optomotor response,[2],6.26
CC(C)[C@H]1CC[C@H](C(=O)N[C@H](Cc2ccccc2)C(=O)O)CC1 [Nateglinide],combined optomotor response,[2],3.95
CCCCCCCCc1ccc(CCC(N)(CO)CO)cc1,combined optomotor response,[2],-4.85
O=c1[nH]c(=O)n([C@H]2C[C@H](O)[C@@H](CO)O2)cc1C(F)(F)F [Trifluorothymidine],combined optomotor response,[2],5.31
CC(=O)NC[C@H]1CN(c2ccc(N3CCOCC3)c(F)c2)C(=O)O1 [Linezolid],combined optomotor response,[2],6.27
C[C@H](Cc1cc2c(c(C(N)=O)c1)N(CCCO)CC2)NCCOc1ccccc1OCC(F)(F)F [Silodosin],combined optomotor response,[2],9.04
Nc1ccn([C@@H]2O[C@H](CO)[C@@H](O)C2(F)F)c(=O)n1 [Gemcitabine hydrochloride],combined optomotor response,[2],1.86
COc1c(C)c2c(c(O)c1C/C=C(\C)CCC(=O)OCCN1CCOCC1)C(=O)OC2 [Mycophenolate mofetil],combined optomotor response,[2],12.9
CC(C)n1c(/C=C/C(O)CC(O)CC(=O)O)c(-c2ccc(F)cc2)c2ccccc21 (centres undefined) [Fluvastatin sodium],combined optomotor response,[2],-0.348
CCOc1cc(CC(=O)N[C@@H](CC(C)C)c2ccccc2N2CCCCC2)ccc1C(=O)O [Repaglinide],combined optomotor response,[2],2.6
COc1cc(Nc2c(C#N)cnc3cc(OCCCN4CCN(C)CC4)c(OC)cc23)c(Cl)cc1Cl [Bosutinib],combined optomotor response,[2],0.386
Nc1ncn([C@@H]2O[C@H](CO)[C@@H](O)[C@H]2O)c(=O)n1 [5-Azacytidine],combined optomotor response,[2],3.71
CCCc1nc(C(C)(C)O)c(C(=O)O)n1Cc1ccc(-c2ccccc2-c2nnn[nH]2)cc1 [Olmesartan],combined optomotor response,[2],1.99
C=CC(=O)N1CCC[C@@H](n2nc(-c3ccc(Oc4ccccc4)cc3)c3c(N)ncnc32)C1 [Ibrutinib],combined optomotor response,[2],5.02
CC(C)c1ccc2oc3nc(N)c(C(=O)O)cc3c(=O)c2c1 [Amlexanox],combined optomotor response,[2],4.64
CN1CC(=O)N2[C@H](c3ccc4c(c3)OCO4)c3[nH]c4ccccc4c3C[C@@H]2C1=O [Tadalafil],combined optomotor response,[2],-1.2
COc1ccc(C[C@@H](C)NC[C@H](O)c2ccc(O)c(NC=O)c2)cc1 [Arformoterol tartrate],combined optomotor response,[2],-7.68
CN(C)CC/C=C1/c2ccccc2COc2ccc(CC(=O)O)cc21 [Olopatadine hydrochloride],combined optomotor response,[2],8.84
CCOC(=O)[C@H](CCc1ccccc1)N[C@H]1CCc2ccccc2N(CC(=O)O)C1=O [Benazepril hydrochloride],combined optomotor response,[2],5.66
Nc1nc(NC2CC2)c2ncn([C@H]3C=C[C@@H](CO)C3)c2n1 [Abacavir hemisulfate],combined optomotor response,[2],4.25
